Source: the supplement of paper PMC10981050
Values joined by “and” are separate entries in the source; they are usually repeats but may differ in a detail not shown here. Equal entries are not always repeated. Structures can show the parent of a compound that is named as a salt.

Experiments:
Assay in all cases: cell viability relative to vehicle control; higher = less cytotoxic
Conditions in all cases: 10 µM
[1] = system: K562
How it was run: (§1)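 Mutant clones made by CRISPR editing and their isogenic wild-type counterparts, from four leukaemia lines, were exposed to a single 10 µM dose of each library compound for 48 h. The supernatant was then removed and CellTiter-Glo luminescence was read. Viability was reported as percent of the on-plate vehicle control.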

[2] = system: MARIMO
How it was run: as §1

[3] = system: MOLM14
How it was run: as §1

[4] = system: OCI-AML2
How it was run: as §1

| SMILES | cell viability ([1]; SRSF2 genotype: SRSF2 P95H/wt) | cell viability ([1]; SRSF2 genotype: SRSF2 wt/wt) [%] | cell viability ([2]; SRSF2 genotype: SRSF2 P95H/wt) [%] | cell viability ([2]; SRSF2 genotype: SRSF2 wt/wt) [%] | cell viability ([3]; SRSF2 genotype: SRSF2 P95H/wt) [%] | cell viability ([3]; SRSF2 genotype: SRSF2 wt/wt) [%] | cell viability ([4]; SRSF2 genotype: P95H/wt) [%] | cell viability ([4]; SRSF2 genotype: wt/wt) [%] |
| --- | --- | --- | --- | --- | --- | --- | --- | --- |
| O=C(O[C@H]1C[C@H]2CC[C@@H](C1)[N+]21CCCC1)C(O)(c1ccccc1)c1ccccc1 [Trospium chloride (Sanctura)] | 98.8% and 100% | 95.7 | 101 | 102 | 99.4 | 102 | 102 | 102 |
| N[C@@H]1C[C@H]1c1ccccc1 [Tranylcypromine (2-PCPA) HCl] | 109% and 112% | 115 | 98 | 107 | 97.7 | 97.5 | 94.1 | 85 |
| CCN(CC)C(=O)c1ccc(C2=CC3(CCNCC3)Oc3cccc(O)c32)cc1 | 93.6% and 101% | 92.9 | 88.9 | 98.2 | 97.5 | 93.4 | 97.3 | 89 |
| CN1[C@@H]2CC[C@H]1C[C@@H](OC(=O)[C@H](CO)c1ccccc1)C2 [Hyoscyamine (Daturine)] | 104% and 93.5% | 91.9 | 104 | 107 | 99.2 | 102 | 95.4 | 113 |
| CN1CCCCC1Cn1cc(C(=O)c2cc([N+](=O)[O-])ccc2I)c2ccccc21 (stereo not drawn) | 83.1% and 88.8% | 87.2 | 84.2 | 103 | 3.13 | 2.06 | 76.2 | 65.5 |
| CCCN1C[C@H](CSC)C[C@@H]2c3cccc4[nH]cc(c34)C[C@H]21 [Pergolide mesylate] | 86.1% and 87.8% | 89.7 | 91.7 | 103 | 69.6 | 83.5 | 84 | 93.1 |
| O=C1C2CCN(CC2)C1(CO)CO | 74.5% and 85.5% | 73.3 | 83.6 | 73.8 | 34.1 | 41.8 | 56.2 | 47 |
| COc1ccc(C[C@H]2NC[C@H](O)[C@H]2OC(C)=O)cc1 [Anisomycin] | 4.09% and 9.55% | 7.54 | 13.6 | 6.74 | 0.46 | 0.44 | 3.57 | 10.5 |
| O=C1CCC[C@@H]2[C@H]3CCCN4CCC[C@@H](CN12)[C@@H]34 [Matrine ((+)-Matrine)] | 94.4% and 112% | 102 | 107 | 110 | 105 | 106 | 106 | 103 |
| NCC(=O)O.[C-]#[O+].[C-]#[O+].[C-]#[O+].[Cl][Ru] | 104% and 93.3% | 96.2 | 88.5 | 99.2 | 88.6 | 90.8 | 91.9 | 114 |
| CC(C)C1=CC(=O)[C@@](C)(C2[C@H](O)C[C@@]3(C)[C@@H]4CC=C5[C@@H](CC[C@@H](OC6OCC(O)C(O)C6OC6OC(C)C(O)C(O)C6O)C5(C)C)[C@]4(C)C(=O)C[C@]23C)O1 (stereo partly drawn) [Picfeltarraenin IA] | 95.9% and 96.6% | 89.6 | 92.2 | 92.5 | 89.7 | 93.2 | 94.3 | 101 |
| COc1cc2c(cc1OC)C(Cc1ccc(O)c(Oc3cc4c(cc3OC)CCN(C)C4Cc3ccc(O)cc3)c1)N(C)CC2.[O-][Cl+3]([O-])([O-])O (stereo not drawn) [Liensinine diperchlorate] | 87% and 79.8% | 77.4 | 64.6 | 76.3 | 61.7 | 77.2 | 63.7 | 63.7 |
| CCc1c(C(=O)C(N)=O)c2c(OCC(=O)O)cccc2n1Cc1ccccc1 | 93.5% and 89.8% | 88.8 | 82.6 | 92 | 93.1 | 95.2 | 84 | 90.6 |
| NC(=O)CN1CCCC1=O [Piracetam] | 96.1% and 103% | 98.7 | 102 | 102 | 99.6 | 105 | 103 | 112 |
| CCCCCCC(=O)O[C@H]1CC[C@H]2[C@@H]3CCC4=CC(=O)CC[C@]4(C)[C@H]3CC[C@]12C [Testosterone Enanthate] | 91.4% and 86% | 88.5 | 66.5 | 61.8 | 50.1 | 20.5 | 23.7 | 25.8 |
| COc1cc(C2OCC3C(c4cc(OC)c(OC5OC(CO)C(O)C(O)C5O)c(OC)c4)OCC23)cc(OC)c1OC1OC(CO)C(O)C(O)C1O (stereo not drawn) [Eleutheroside E] | 104% and 98.2% | 101 | 97.3 | 97.9 | 98.5 | 107 | 102 | 112 |
| ClC(Cl)=C(c1ccc(Cl)cc1)c1ccc(Cl)cc1 | 103% and 96.8% | 106 | 89.6 | 99.1 | 96.8 | 105 | 100 | 108 |
| C[C@]12C=CC(=O)C=C1CC[C@@H]1[C@@H]2CC[C@@]2(C)[C@H]1CC[C@]2(C)O [Methandrostenolone] | 102% and 107% | 102 | 103 | 105 | 103 | 110 | 115 | 104 |
| C[C@](O)(COc1ccc(C#N)cc1)C(=O)Nc1ccc(C#N)c(C(F)(F)F)c1 | 90.6% and 94.9% | 97.9 | 98.7 | 94.2 | 94 | 96.7 | 99.4 | 93.4 |
| N#CC(C#N)=NNc1ccc(OC(F)(F)F)cc1 | 16.2% and 15.8% | 19.2 | 31.8 | 28 | 14.5 | 11.2 | 2.85 | 8.68 |
| C[C@@]12N[C@@H](Cc3ccccc31)c1ccccc12 [(-)-MK 801 maleate] | 105% and 106% | 108 | 101 | 100 | 100 | 112 | 98.3 | 90.7 |
